# Measurements published in PubChem BioAssay AID1159580 (chemical genetic matrix, 2015).
# Values joined by “and” are separate entries in the source; they are usually repeats but may differ in a detail not shown here. Equal values may be shown once. In all, about 5,500 compounds went through this assay and about 2,000 (36%) were called active. Inconclusive results (about 18%) are left out. The list shows a part of the results. Unmarked numbers belong to inactive results. No stated cut-off is given here; in the data, active means normalized growth mostly below about 0.91 (no sharp cut-off); inconclusive means no clear call, values can overlap the other calls; inactive means mostly above about 0.92.
# Assay: chemical genetic growth profiling, strain panel (AID 1159580);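 further: tested at 20 µM; growth read once vehicle control cultures reached saturation at 30 °C; 1 = growth at the plate median or of vehicle wells; lower values mean less growth of the strain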
# Conditions: S. cerevisiae deletion strains, growth OD
structure (smiles),measurement,setting,value
CCCC(CCC)C(=O)O,normalized growth,"locus YAL013W, strain DEP1, hits give low values",0.993 and 0.977
same,normalized growth,"locus YAL021C, strain ccr4, hits give low values",1
same,normalized growth,"locus YAL026C, strain drs2, hits give low values",1
same,normalized growth,"locus YAL030W, strain snc1, hits give low values",1.01
same,normalized growth,"locus YAL040C, strain CLN3, hits give low values",0.959
same,normalized growth,"locus YBL061C, strain skt5, hits give low values",1
same,normalized growth,"locus YBR009C, strain hhf1, hits give low values",1
same,normalized growth,"locus YBR021W, strain FUR4, hits give low values",0.953
same,normalized growth,"locus YBR023C, strain chs3, hits give low values",1.01
same,normalized growth,"locus YBR171W, strain sec66, hits give low values",1.01
same,normalized growth,"locus YBR229C, strain ROT2, hits give low values",0.992
same,normalized growth,"locus YBR231C, strain swc5, hits give low values",1.01
same,normalized growth,"locus YBR279W, strain paf1, hits give low values",1.02
same,normalized growth,"locus YCL011C, strain gbp2, hits give low values",1.01
same,normalized growth,"locus YCL016C, strain dcc1, hits give low values",1.01
same,normalized growth,"locus YCL029C, strain bik1, hits give low values",0.954
same,normalized growth,"locus YCL061C, strain MRC1 (second series), hits give low values",0.985
same,normalized growth,"locus YCL061C, strain MRC1, hits give low values",1
same,normalized growth,"locus YCL069W, strain vba3, hits give low values",1.02
same,normalized growth,"locus YCR088W, strain abp1, hits give low values",1.01
same,normalized growth,"locus YDL005C, strain med2, hits give low values",1.01
same,normalized growth,"locus YDL035C, strain GPR1, hits give low values",1
same,normalized growth,"locus YDL040C, strain nat1, hits give low values",1.01
same,normalized growth,"locus YDL074C, strain BRE1, hits give low values",1
same,normalized growth,"locus YDL101C, strain DUN1, hits give low values",1.01
same,normalized growth,"locus YDL185W, strain tfp1, hits give low values",0.964
same,normalized growth,"locus YDL192W, strain arf1, hits give low values",0.97
same,normalized growth,"locus YDR001C, strain nth1, hits give low values",1.01
same,normalized growth,"locus YDR069C, strain doa4, hits give low values",1.01
same,normalized growth,"locus YDR101C, strain arx1, hits give low values",0.963
same,normalized growth,"locus YDR137W, strain rgp1, hits give low values",0.985
same,normalized growth,"locus YDR150W, strain NUM1, hits give low values",0.981
same,normalized growth,"locus YDR159W, strain sac3, hits give low values",1.01
same,normalized growth,"locus YDR162C, strain NBP2, hits give low values",1
same,normalized growth,"locus YDR195W, strain ref2",1.02
same,normalized growth,"locus YDR297W, strain sur2, hits give low values",1
same,normalized growth,"locus YDR318W, strain mcm21, hits give low values",0.97
same,normalized growth,"locus YDR334W, strain swr1, hits give low values",1.02
same,normalized growth,"locus YDR335W, strain msn5, hits give low values",1.01
same,normalized growth,"locus YDR363W, strain ESC2, hits give low values",0.994
same,normalized growth,"locus YDR388W, hits give low values",0.967
same,normalized growth,"locus YDR392W, strain spt3, hits give low values",0.95
same,normalized growth,"locus YDR502C, strain sam2, hits give low values",0.965
same,normalized growth,"locus YEL003W, strain gim4, hits give low values",1.01
same,normalized growth,"locus YEL037C, strain rad23, hits give low values",1.01
same,normalized growth,"locus YEL061C, strain CIN8 (second series), hits give low values",1.01
same,normalized growth,"locus YEL061C, strain CIN8, hits give low values",0.994
same,normalized growth,"locus YER002W, strain NOP16, hits give low values",0.979
same,normalized growth,"locus YER015W, strain faa2, hits give low values",1.02
same,normalized growth,"locus YER016W, strain bim1, hits give low values",1
same,normalized growth,"locus YER110C, hits give low values",0.985
same,normalized growth,"locus YER111C, strain swi4, hits give low values",1.02
same,normalized growth,"locus YER155C, strain BEM2 (second series), hits give low values",0.996
same,normalized growth,"locus YER155C, strain BEM2, hits give low values",0.975
same,normalized growth,"locus YER167W, strain BCK2, hits give low values",0.986
same,normalized growth,"locus YFR010W, strain ubp6, hits give low values",1.02
same,normalized growth,"locus YGL078C, strain dbp3, hits give low values",0.963
same,normalized growth,"locus YGL086W, strain mad1, hits give low values",0.964
same,normalized growth,"locus YGL167C, strain pmr1, hits give low values",1.01
same,normalized growth,"locus YGL173C, strain kem1, hits give low values",1.01
same,normalized growth,"locus YGL227W, strain vid30, hits give low values",1.01
same,normalized growth,"locus YGL240W, strain doc1, hits give low values",1.01
same,normalized growth,"locus YGL248W, strain PDE1, hits give low values",0.998
same,normalized growth,"locus YGL253W, strain hxk2, hits give low values",1.01
same,normalized growth,"locus YGR078C, strain PAC10, hits give low values",0.989
same,normalized growth,"locus YGR135W, strain pre9, hits give low values",1
same,normalized growth,"locus YGR252W, strain gcn5, hits give low values",0.967
same,normalized growth,"locus YHR013C, strain ard1, hits give low values",1.03
same,normalized growth,"locus YHR027C, strain rpn1, hits give low values",1.03
same,normalized growth,"locus YHR030C, strain SLT2, hits give low values",0.987 and 0.951
same,normalized growth,"locus YHR079C, strain IRE1 (second series), hits give low values",0.966
same,normalized growth,"locus YHR079C, strain IRE1, hits give low values",0.951
same,normalized growth,"locus YHR094C, strain hxt1, hits give low values",0.97
same,normalized growth,"locus YHR129C, strain ARP1, hits give low values",0.994
same,normalized growth,"locus YHR142W, strain chs7, hits give low values",1.03
same,normalized growth,"locus YHR200W, strain rpn10, hits give low values",0.971
same,normalized growth,"locus YIL066C, strain RNR3, hits give low values",0.992
same,normalized growth,"locus YIL073C, strain SPO22, hits give low values",1.03
same,normalized growth,"locus YIL125W, strain kgd1, hits give low values",0.92 (active)
same,normalized growth,"locus YIR030C, strain dcg1, hits give low values",0.966
same,normalized growth,"locus YJL092W, strain hpr5, hits give low values",1.01
same,normalized growth,"locus YJL095W, strain BCK1 (second series), hits give low values",1.01
same,normalized growth,"locus YJL095W, strain BCK1, hits give low values",0.993 and 0.94
same,normalized growth,"locus YJL115W, strain asf1, hits give low values",1.02
same,normalized growth,"locus YJL129C, strain trk1, hits give low values",1.01
same,normalized growth,"locus YJL134W, strain LCB3, hits give low values",0.993
same,normalized growth,"locus YJL154C, strain vps35, hits give low values",1.01
same,normalized growth,"locus YJL164C, strain tpk1, hits give low values",1
same,normalized growth,"locus YJL166W, strain qcr8, hits give low values",1.01
same,normalized growth,"locus YJL168C, strain set2, hits give low values",0.986
same,normalized growth,"locus YJL187C, strain SWE1 (second series), hits give low values",0.992
same,normalized growth,"locus YJL187C, strain SWE1, hits give low values",1.01
same,normalized growth,"locus YJR043C, strain POL32, hits give low values",1.01
